PGC1a acetyl inh = inhibitors of PGC1a acetylation signal, primary screen, cell-based, U2OS, AlphaScreen, inhibitor mode | AlphaScreen anti-acetyl-lysine; with virally co-expressed GCN5 acetyltransferase | inhibition, % at 15.6 µM | 350,000 compounds, 0.17% hits | AID 651687, 2012;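 active = every replicate shows inhibition of at least 40%; inconclusive = mean inhibition at least 40% but some replicate below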
LGR2 antag = inhibitors of bursicon-induced LGR2 CRE-luciferase signal, primary screen, cell-based, HEK293, CRE-luciferase reporter, bursicon stimulation. inhibition, % at 9.99 µM. Drosophila bursicon receptor LGR2 (rickets). AID 720647, 2013. bursicon-stimulated, 4 h. 380,000 compounds, 0.35% hits;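 active = drop in luminescence signal, shown as inhibition above about 50% in the replicate tests, limit read from the data, passing the limit was not always enough; inconclusive = probably only some replicates passing the limit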;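 also: agonist challenge used bursicon conditioned medium at about half maximal strength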
EBV LMP1 NFkB = EBV LMP1-driven NF-kappaB luciferase reporter inhibitors, primary screen, cell-based, luminescence, single point; LMP1-induced NF-kappaB luciferase reporter cells; 350,000 compounds, 0.69% hits; inhibition, % at 12.5 µM; in the data active = inhibition above about 41%; inconclusive = no clear call, values can overlap the other calls
PAX8 inh HTS = inhibitors of PAX8-driven TPO luciferase reporter, primary screen, RMG-I cells, single concentration | SteadyGlo, 24 h | inhibition, % at 12.6 µM | 360,000 compounds, 1.2% hits | AID 652154, 2013;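 active = mean replicate inhibition at least 60% with every replicate also reaching 60%; inconclusive = only one of the two criteria is met; inactive = mean below 60% and not all replicates reaching 60%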;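 also: luciferase light reporting Pax8 driven TPO promoter activity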
MITF TRPM1 inh = inhibitors of MITF-dependent TRPM1 promoter reporter, primary screen, cell-based, SK-MEL-5, single point, luciferase; SK-MEL-5 TRPM1 promoter luciferase, 24 h; inhibition, % at 12.5 µM; 330,000 compounds, 0.83% hits;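 active = mean inhibition across replicates of 60% or more, whatever share of single replicates reaches that level; inconclusive = some that reach 60%, reason not given; inactive = mean inhibition across replicates below 60%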
EWS-Fli block = EWS/Fli-driven NR0B1 reporter inhibitors, primary screen, A673 cells, NR0B1 luciferase, luminescence, MLPCN library; viability-normalised; inhibition, % at 12.6 µM; 350,000 compounds, 0.67% hits;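 active = mean inhibition of at least 50% after viability correction, with every replicate also passing that limit; inconclusive = mean reaches 50% but only one of two replicates passes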;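 also: firefly luciferase signal divided by Alamar Blue viability fluorescence both relative to DMSO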
DNA binder FP = DNA binders by acridine orange displacement, dose response, counter-screen for EWS/Fli inhibitor project, biochemical, fluorescence polarization, cherry-pick. salmon sperm DNA acridine orange fluorescence polarization. AC35, µM (highest dose often 68 µM). shares compounds with EWS-Fli block. 640 compounds, 2% hits;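 active = fitted curve reaches a 35% signal fall AC35 below twice the sample's top valid tested dose, actives reach about 48 µM in these data; inactive = the rest, including activity in the rising direction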;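 also: lower polarization ratio signals compound binding to DNA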
Large screens that a line does not name were inactive (follow-up assays come after a bar, where shown). The list is not random: actives were taken first. Their share in the collection is about 2.2%.

COC1C(O)C(C)OC(OC2CCC3(C)C(CCC4C3C(O)CC3(C)C(C5=CC(=O)OC5)CCC43O)C2)C1O (stereo not drawn)	LGR2 antag 90, EBV LMP1 NFkB 57, PAX8 inh HTS 108, MITF TRPM1 inh 73, EWS-Fli block 51 | DNA binder FP inactive
Cn1cccc1/C=C1\C(=O)NC(=O)N(Cc2ccco2)C1=O	none (no result: EWS-Fli block)
O=C(Cc1ccccn1)N1CCCCN2[C@H](CO)[C@@H](c3ccc(C#Cc4ccccc4)cc3)[C@@H]2C1	none (no result: EBV LMP1 NFkB, MITF TRPM1 inh)
COC(=O)[C@H]1[C@H](CO)[C@H]2Cn3c(ccc(C4=CCCCC4)c3=O)[C@@H]1N2CC1CC1	none (no result: PGC1a acetyl inh, EBV LMP1 NFkB, PAX8 inh HTS, MITF TRPM1 inh)
Cc1ccccc1-[n+]1c(-c2ccccc2)cc(-c2ccccc2)cc1-c1ccccc1	EBV LMP1 NFkB inconclusive, PAX8 inh HTS 95, MITF TRPM1 inh 90
[O-]c1ccccc1-[n+]1c(-c2ccccc2)cc(-c2ccccc2)cc1-c1ccccc1	PAX8 inh HTS 90 (no result: PGC1a acetyl inh)
O=c1[nH]c2ccccc2n1C1CCN(C(c2cccc3ccccc23)c2nnnn2-c2ccc3c(c2)OCCO3)CC1 (stereo not drawn)	PAX8 inh HTS 98 (no result: EBV LMP1 NFkB, MITF TRPM1 inh)
Cc1ccc(OC(=O)N(C)C[C@H]2OCc3ccccc3-c3c(n(C)c4ccccc34)C(=O)N([C@H](C)CO)C[C@H]2C)cc1	none (no result: EBV LMP1 NFkB, MITF TRPM1 inh, EWS-Fli block)
Cc1cccc(C)c1-n1nnnc1C(c1cccc2ccccc12)N1CCC(n2c(=O)[nH]c3ccccc32)CC1 (stereo not drawn)	none (no result: EBV LMP1 NFkB, MITF TRPM1 inh)
CC(=O)OC1CC(OC2C(O)CC(OC3C(O)CC(OC4CCC5(C)C(CCC6C5CC(O)C5(C)C(C7=CC(=O)OC7)CCC65O)C4)OC3C)OC2C)OC(C)C1OC1OC(CO)C(O)C(O)C1O (stereo not drawn)	LGR2 antag 88, EBV LMP1 NFkB 83, PAX8 inh HTS 111, MITF TRPM1 inh 70, EWS-Fli block 65 | DNA binder FP inactive
CC12CCC(O)CC1CCC1C2CCC2(C)C(C3=CC(=O)OC3)CCC12O (stereo not drawn)	PGC1a acetyl inh 80, LGR2 antag 86, EBV LMP1 NFkB 45, PAX8 inh HTS 106, MITF TRPM1 inh 68, EWS-Fli block 67 | DNA binder FP inactive
COC(=O)[C@H]1[C@H](CO)[C@H]2Cn3c(ccc(C4=CCCC4)c3=O)[C@@H]1N2C(=O)C1CCCCC1	none (no result: PGC1a acetyl inh, EBV LMP1 NFkB, MITF TRPM1 inh)
CNC(=O)Nc1ccc(C(=O)N/N=C\C23CC[C@@H](O)CC2(O)CC[C@@H]2[C@@H]3CCC3(C)C(C4=CC(=O)OC4)CCC23O)cc1 (stereo partly drawn)	none
Nc1ccccc1-[n+]1c(-c2ccccc2)cc(-c2ccccc2)cc1-c1ccccc1	PAX8 inh HTS inconclusive
O=C1NC(=O)N(Cc2ccccc2)C(=O)/C1=C\C=C\c1ccco1	MITF TRPM1 inh 96, EWS-Fli block 65 | DNA binder FP inactive
C[C@]12CC[C@H](O)C[C@H]1CC[C@@H]1[C@@H]2C[C@@H](O)[C@]2(C)[C@@H](C3=CC(=O)OC3)CC[C@]12O	LGR2 antag 80, EBV LMP1 NFkB 68, PAX8 inh HTS 104, MITF TRPM1 inh 71, EWS-Fli block 81 (no result: PGC1a acetyl inh) | DNA binder FP inactive
COc1ccc(-n2nnnc2C(c2cc3ccccc3o2)N2CCC(n3c(=O)[nH]c4ccccc43)CC2)cc1 (stereo not drawn)	LGR2 antag 76 (no result: EBV LMP1 NFkB, MITF TRPM1 inh)
CCN1[C@@H]2c3ccc(-c4cccc(C(=O)N(C)C)c4)c(=O)n3C[C@H]1[C@H](CO)[C@H]2C(=O)OC	none (no result: PGC1a acetyl inh, EBV LMP1 NFkB, MITF TRPM1 inh)
C[C@]12CC[C@H](O)C[C@H]1CC[C@@H]1[C@@H]2CC[C@]2(C)[C@@H](C3=CC(=O)OC3)CC[C@]12O	LGR2 antag 84, EBV LMP1 NFkB 78, PAX8 inh HTS 113, MITF TRPM1 inh 73, EWS-Fli block 67 | DNA binder FP inactive
CC12CC[C@H]3[C@@H](CCC4(O)C[C@H](O)CCC34/C=N/NC(=O)c3ccccc3[N+](=O)[O-])C1(O)CCC2C1=CC(=O)OC1 (stereo partly drawn)	none
CCOC(=O)CC(NC(=O)C(Cc1ccc(N(CCCl)CCCl)cc1)NC(C)=O)C(=O)OCC (stereo not drawn)	EBV LMP1 NFkB 55, EWS-Fli block 68 (no result: PGC1a acetyl inh)
C[C@]12CCC3C(CC[C@H]4C[C@@H](O)CC[C@]34C)[C@H]1C=CC2=O (stereo partly drawn)	none
O=c1[nH]c2ccccc2n1C1CCN(C(c2cc3ccccc3o2)c2nnnn2-c2ccc3c(c2)OCCO3)CC1 (stereo not drawn)	LGR2 antag 96, PAX8 inh HTS 103 (no result: EBV LMP1 NFkB, MITF TRPM1 inh)
CC[C@H](C)[C@@H]1NC(=O)CNC(=O)c2csc(n2)[C@H](C(C)(C)O)OC(=O)C(C)(C)[C@H](CCCC(C)(Cl)Cl)OC(=O)c2csc1n2	PGC1a acetyl inh 60, PAX8 inh HTS 102 (no result: LGR2 antag, EBV LMP1 NFkB, MITF TRPM1 inh)
O=C(O)[C@@H]1[C@@H](CO)[C@@H]2Cn3c(ccc(-c4ccncc4)c3=O)[C@H]1N2C(=O)C1CC1	none (no result: PGC1a acetyl inh, EBV LMP1 NFkB, MITF TRPM1 inh)
COC(=O)C1=C(c2ccc(F)cc2OCc2ccccc2)C[C@@H]2CC[C@H]1N2C(=O)NC1Cc2ccccc2C1	PAX8 inh HTS 89
Oc1ccccc1-[n+]1c(-c2ccccc2)cc(-c2ccccc2)cc1-c1ccccc1	PAX8 inh HTS 78
c1cc(-c2ccc(C3[C@H]4CNC[C@@H]3N4CC3CC3)cc2)ccn1 (stereo partly drawn)	none (no result: EBV LMP1 NFkB, MITF TRPM1 inh)
O=C(Cc1ccccc1)N1CCCCN2[C@H](CO)[C@@H](c3ccc(C#Cc4ccccc4)cc3)[C@H]2C1	none (no result: EBV LMP1 NFkB, MITF TRPM1 inh, EWS-Fli block)
C[C@H]1[C@@H](OS(=O)(=O)O)C[C@@H]2C[C@H]([C@@H](O)c3cc(=O)[nH]c(=O)[nH]3)NC3=NC[C@H]1N32	PGC1a acetyl inh 94, EBV LMP1 NFkB 72, MITF TRPM1 inh 74 (no result: LGR2 antag, PAX8 inh HTS, EWS-Fli block)
COC(=O)C1=C(c2ccc(F)cc2OCc2ccccc2)C[C@@H]2CC[C@H]1N2C(=O)NCc1ccc(C)cc1	PAX8 inh HTS 102
O=C(Cc1ccccn1)N1CCCCN2[C@@H](CO)[C@H](c3ccc(-c4ccccc4)cc3)[C@@H]2C1	none (no result: EBV LMP1 NFkB, MITF TRPM1 inh)
COC(=O)[C@H]1N[C@H]2c3ccc(C4=CCCC4)c(=O)n3C[C@H]2[C@@H]1CO	none (no result: PGC1a acetyl inh, EBV LMP1 NFkB, PAX8 inh HTS, MITF TRPM1 inh)
O=C(Cc1ccncc1)N1CCCCN2[C@@H](CO)[C@@H](c3ccc(C#CC4(O)CCCC4)cc3)[C@@H]2C1	none (no result: EBV LMP1 NFkB, MITF TRPM1 inh, EWS-Fli block)

High-throughput results (PubChem BioAssay)
